Bioassay records (PubChem BioAssay)
SNCA viab count: reduces viability of HEK-293 SNCA reporter cells. Potency, µM (highest dose often 57.1 µM), actives largely listed as cytotoxic. HEK-293-SNCA-luc viability, GF-AFC fluorescence, 24 h. AID 1671193. 150,000 tested, 0.12% active; also: nearly all actives have a fitted effect of over 30% in size
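HEK-293-SNCA-luc cells (1500/well) plated 24 h, then exposed 24 h to a dilution series; GF-AFC added 30 min at 37C, fluorescence 405/540 nm; normalised to medium-only and DMSO wells, Hill fit.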
IP6K1 inh: inhibitors of human IP6K1; Q92551; IP6K1 kinase, ADP-Glo luminescence, 2 h; active compounds read low; activity change, % (series mostly up to about 58 µM); 140,000 tested, 0.81% active; in the data active = activity change below about -25%
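ADP-Glo luminescence measures ADP made by human IP6K1 during a 2 h RT reaction with ATP/IP6 (mix at 1.3 mM/130 uM); top library doses 57.5 and 19.1 uM final.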
KDM5B inh: inhibitors of human KDM5B histone demethylase | Q9UGL1 | KDM5B demethylase, FDH-coupled NADH fluorescence (FDH is formaldehyde dehydrogenase) | Potency, µM (top dose mostly 57.7 µM), most hits filed as inhibitors | 220,000 tested, 2.6% active | AID 1347165; also: nearly all actives have a fitted effect of over 70% in size
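Inhibition is measured as reduced NADH fluorescence generation from FDH coupling to formaldehyde release. Truncated KDM5BΔAP at 200 nM final acts on H3K4me3 peptide (12.5 µM in substrate mix) in pH 7.5 HEPES buffer with Tween-20, 30 min, room temperature.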
SNCA expr inh: reduces expression of the alpha-synuclein gene; 140,000 tested, 0.17% active; HEK-293 SNCA-luciferase knock-in, luminescence, 24 h; Potency, µM (series often up to 57.2 µM), most hits filed as inhibitors; also: nearly all actives have a fitted effect of over 45% in size
Hits are given with their value; . = inactive; ? = inconclusive; / = not tested or not shown. The list is not random: actives were taken first. Their share in the collection is about 2.8%. Unless noted, calls follow the shape of the dose curve; as a rule, active = well fitted curve in the direction sought with a large enough effect; inconclusive = small, poorly fitted or top-dose-only effect, or another doubt; inactive = no such curve, though single readings can be large; an effect the other way counts as inactive or inconclusive.

SMILES	SNCA viab count	IP6K1 inh	KDM5B inh	SNCA expr inh
CCn1nc(C(=O)OCC(=O)NC(=O)NCc2ccccc2)c2ccccc2c1=O	/	/	.	/
O=C(Nc1cccc(F)c1)N1CCc2c(c3ccccc3n2CC2CC2)C1	?	.	22µM	.
CCCNC(=O)N1CC[C@@H](CC(=O)O)[C@@H](CC2=NCCc3cc(OC)ccc32)C1	.	.	?	.
O=C(O)c1cnc(NCc2cccnc2)nc1-c1ccc(Cl)cc1	.	.	32µM	.
CN(C)C[C@@H]1CN(c2ncccn2)C[C@H]1NC(=O)Cc1ccccc1F	.	.	31.6µM	.
Cc1ccccc1Nc1nc(C(=O)NCc2ccccc2)cs1	/	/	.	/
Cn1cnc(C(=O)N[C@@H]2CN(c3ncccn3)C[C@H]2CO)c1	.	.	28.2µM	.
COc1ccc(C(=O)NCc2nnc3cc(-c4nc(C)no4)ccn23)cc1F	.	.	7.9µM	?
CCC(NC(=O)c1ccc2nc(-c3ccc(F)cc3)cn2c1)c1ncc(C)[nH]1 (stereo not drawn)	.	.	25.1µM	.
CC(C)c1noc(-c2ccn3c(CNC(=O)c4cccc(N(C)C)c4)nnc3c2)n1	.	.	28.2µM	.
CC(C)c1noc([C@@H]2Cc3nc[nH]c3CN2Cc2ccc(F)cc2)n1	.	.	28.2µM	.
Cc1ccc(-c2ccc3nnc(CNC(=O)c4cccc5[nH]ccc45)n3n2)cc1C	?	.	35.5µM	.
O=C(Nc1ccccc1)c1nc2c(o1)CCN(Cc1ccc(O)cc1)CC2	.	.	.	.
CC1=C[C@@H](CNC(=O)NC(C)C)[C@H](C(C)C)C[C@H]1Cc1nnc(-c2ccccc2F)o1	?	.	.	?
COc1ccc(NC2CCCN(C(=O)COc3ccc(C)cc3)C2)cc1 (stereo not drawn)	/	/	.	/
Cn1ccc(NC(=O)c2ccc(-c3ncc4cnc(-c5cccc(F)c5)cn34)cc2)n1	.	.	?	.
CCONC(=O)CCC1Cc2ccccc2NC1=O (stereo not drawn)	/	/	.	/
CC(=O)NC1(C)CCN(Cc2cccc(-c3cccc4ncccc34)c2)C1 (stereo not drawn)	.	.	40µM	.
COCCNC(=O)c1noc(-c2ccc[nH]c2=O)n1	.	.	28µM	.
COc1cc2c(cc1OC)C(C[C@H]1CN(C(=O)Nc3cccc(C(C)=O)c3)CC[C@H]1CC(=O)O)=NCC2	.	.	28µM	.
CC1CCCN(S(=O)(=O)NCc2ccnc(N3CCN(c4ccc(F)cc4)CC3)c2)C1 (stereo not drawn)	/	/	.	/
CC(=O)N1CCCC2(C1)CN(C)c1ccc(C(=O)NC(C)C)cc12 (stereo not drawn)	.	.	35µM	.
Cc1ccc(-c2nc(C(=O)N3CCN(c4ccccc4C)CC3)no2)cc1	.	.	?	.
Cc1ccnc(NCCNC(=O)C2CCC(=O)N(CC3CCCCC3)C2)c1 (stereo not drawn)	.	.	28µM	.
CCN(CC)CCCNc1oc(-c2ccco2)nc1S(=O)(=O)c1ccc2c(c1)OCCO2	/	/	.	/
SMILES	SNCA viab count	IP6K1 inh	KDM5B inh	SNCA expr inh
O=c1n(-c2ccc(F)cc2F)nc2n1CCN([S+](=O)([O-])c1cccc(C(F)(F)F)c1)C2	.	.	.	.
CN(C)C(=O)c1cc(-c2ccc(C(F)(F)F)cc2)nc2c1cnn2C	/	.	/	/
C/C=C(/C)C(=O)O[C@H]1[C@H](OC(=O)/C(C)=C\C)[C@@]23C(CC1(C)C)[C@]1(CCC4[C@@]5(C)CC[C@H](O[C@@H]6O[C@H](C(=O)O)[C@@H](O)[C@H](O[C@@H]7O[C@H](CO)[C@H](O)[C@H](O)[C@H]7O[C@@H]7O[C@@H](C)[C@H](O)[C@@H](O)[C@H]7O[C@@H]7OC[C@@H](O)[C@H](O)[C@H]7O)[C@H]6O[C@@H]6O[C@H](CO)[C@H](O)[C@H](O)[C@H]6O)C(C)(C)C5CC[C@@]4(C)[C@]1(C)C[C@H]2O)O[C@H]3O (stereo partly drawn)	3.6µM	.	/	/
COc1ccccc1NC(=O)c1ncoc1-c1cccc(Cl)c1	/	/	.	/
CN1CCC2(C1)CN(Cc1ccccc1)c1ccc(C(=O)NCc3cccs3)cc12 (stereo not drawn)	.	.	35.5µM	.
COCCn1cc2c3c(cccc31)CN(C(=O)COc1cccc(C)c1)CC2	.	.	32µM	.
COc1ccc(-c2nc(C)c(C)cc2C#N)c2cccnc12	.	.	31.6µM	.
C=CCO[C@@H]1C[C@H]2C(=O)Nc3ccc(-c4ccccc4)cc3C(=O)N2C1	.	.	.	.
Cc1nc(-c2ccccc2)n(Cc2nc(-c3ccccc3)oc2C)c(=O)c1CCO	.	.	.	.
CCOC(=O)c1cccc(NC(=O)N2CC[C@@H](CC(=O)NCCN(C)C)[C@@H](CC)C2)c1	.	.	.	.
COc1ccc(-c2nc(N3CCOCC3)cc3c2CN(Cc2ccccc2)C3=O)cc1OC	.	.	.	.
CC(C)NC(=O)c1nc(C(C)(C)C)c2cnccn12	.	.	126µM	.
NC(=O)c1ccc(-c2nnn(CC(=O)N3CCCC3c3ccc4c(c3)OCCO4)n2)cc1 (stereo not drawn)	/	/	.	/
